# The list is not random: actives were taken first. Their share in the collection is about 3.2%.
# GLP1R ag: GLP-1 receptor (human) agonism; HEK293 GLP-1R CRE-luciferase, luminescence, 4-6 h; cells express a hypersensitive GLP-1R form; Potency, µM (top dose mostly 45.6 µM), for inactives: at the top dose activation, usual class: activators; P43220; 0.007% of 380,000 active; further: % of control where 0% means no effect
# Target sequence (P43220 whole entry, looked up): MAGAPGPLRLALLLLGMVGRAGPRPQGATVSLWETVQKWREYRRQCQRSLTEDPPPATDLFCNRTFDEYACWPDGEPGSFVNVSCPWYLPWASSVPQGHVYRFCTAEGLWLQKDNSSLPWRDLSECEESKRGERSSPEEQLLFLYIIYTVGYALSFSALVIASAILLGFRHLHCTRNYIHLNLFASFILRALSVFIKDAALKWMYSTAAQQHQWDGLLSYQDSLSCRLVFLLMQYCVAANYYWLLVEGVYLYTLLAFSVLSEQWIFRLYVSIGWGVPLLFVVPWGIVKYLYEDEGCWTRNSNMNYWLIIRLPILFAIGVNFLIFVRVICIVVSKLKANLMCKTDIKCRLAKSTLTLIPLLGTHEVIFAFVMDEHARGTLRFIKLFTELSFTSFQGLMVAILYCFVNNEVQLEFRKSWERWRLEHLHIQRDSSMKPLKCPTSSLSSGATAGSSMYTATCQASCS
# ClpP mod: qHTS Assay for Activators of ClpP; purified B. subtilis ClpP, FRET peptide cleavage, 20 min; AID 651965, 2013; ATP-dependent Clp protease proteolytic subunit (Bacillus subtilis (strain 168)), P80244; Potency, µM (doses to about 57.5 µM), inactives show at the top dose activity change, negative = active; 1.9% of 340,000 active; active means well fitted falling curve with a large enough effect; inconclusive means small, poorly fitted or top-dose-only effect; inactive means no such curve, though single readings can be large or run the other way; further: the source files actives as falling curves though it sought activators and does not explain the sign; nearly all actives have a fitted effect of over 65% in size
# Target sequence (P80244 whole entry, looked up): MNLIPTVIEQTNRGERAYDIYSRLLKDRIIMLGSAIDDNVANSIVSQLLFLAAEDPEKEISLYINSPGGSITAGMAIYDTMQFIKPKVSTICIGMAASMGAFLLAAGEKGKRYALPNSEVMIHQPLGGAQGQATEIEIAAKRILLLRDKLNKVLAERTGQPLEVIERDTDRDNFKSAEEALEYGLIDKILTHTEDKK
#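 Buffer: 100 mM Tris/HCl pH8, 100 mM KCl, 0.05% low protease BSA, 2.5% glycerol, 0.01% Tween-20. ClpP 10 microg/mL final; 20 min RT; delta FRET normalized to ADEP and DMSO controls.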
# GLP1R cytotox: cytotoxic in the GLP-1 receptor inverse agonist counter-screen; HEK293 cAMP-luciferase reporter cells, luminescence, 24 h; 0.13% of 410,000 active; Potency, µM (highest dose often 38.3 µM), without a hit: top-dose activity change, negative = inhibition, actives largely listed as inhibitors; AID 624418;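 further: loss of luciferase light is scored as toxicity; on the % scale 0 is the no-effect control and ±100 the full control effect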
#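 Compound-treated cells are incubated 24 hr at 37 deg C under 5% CO2 after a 12 hour attachment period, then luciferase detection reagent is added and luminescence is measured following 12 min at room temperature; lowered signal indicates toxicity.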
# GLP1R inv ag: acts as inverse agonist at human GLP-1 receptor | HEK293 GLP-1R CRE-luciferase, luminescence, 24 h; GLP-1R form is constitutively active | Potency, µM (series often up to 38.3 µM), for inactives: at the highest dose activity change, negative = inhibition, usual class: inhibitors | P43220 | 1.6% of 410,000 active; further: on the % scale 0 is the no-effect control and ±100 the full control effect; nearly all actives have a fitted effect of over 55% in size
#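 GLP-1R inverse agonism mode: basal reporter luminescence in engineered HEK293 cells measured after one day of compound exposure at 37 deg C, with a 12 min room-temperature detection step.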
# * = called active by the depositor; ? = inconclusive; / = not tested or not shown. Unless noted, the call rests on the fitted dose curve; in most records, active means well fitted curve in the direction sought with a large enough effect; inconclusive means small, poorly fitted or top-dose-only effect, or another doubt; inactive means no such curve, though single readings can be large; an effect the other way counts as inactive or inconclusive. Potency means the concentration at half of the fitted maximal effect.
SMILES,GLP1R ag,ClpP mod,GLP1R cytotox,GLP1R inv ag
COc1ccc2ccccc2c1C1NC(=O)c2ccccc2N1 (stereo not drawn),18%,14µM*,?,?
Cc1nnc(NC(=O)c2sc3ccccc3c2Cl)s1,-14%,-6%,8%,?
S=C(Nc1cccc(Cl)c1)NC1CCCCC1,8%,-1%,?,8.9µM*
O=C1C2C(c3ccccc3)CC=CC2[C@H](c2cccc([N+](=O)[O-])c2)N1Cc1ccccc1 (stereo partly drawn),-5%,-1%,3%,10µM*
COc1ccc(Br)cc1/C=C/C(=O)Nc1ccc2ccccc2c1,-3%,-7%,12%,-12%
Cc1nc([N+](=O)[O-])cn1CC(=O)c1ccc2c(c1)OCCCO2,/,2%,/,/
Cc1nc(-n2nc(C)c(Cc3ccc4c(c3)OCO4)c2C)sc1C(=O)Nc1cccc(Cl)c1,/,?,1%,-9%
O=C(NCC1CC1)c1onc(CSc2ccc(F)cc2)c1C(=O)NCC1CC1,-1%,-1%,7%,?
COC(=O)c1cc(C(=O)N2CCN(c3cccc(C)c3C)CC2)cc([N+](=O)[O-])c1,11%,/,?,4µM*
CCOc1ccc(CN2CCN(Cc3[nH]c4ccc(OC)cc4c3C)CC2CCO)cc1 (stereo not drawn),6%,/,-22%,13µM*
Cc1ccc(-c2nc3ccccc3o2)cc1NC(=O)Cc1ccc(Cl)cc1,/,-5%,5%,2%
O=C(Nc1ccc(F)c(F)c1)C(c1ccccc1)N1Cc2ccccc2C1=O (stereo not drawn),/,0%,-4%,?
O=C(Cn1cc(SCc2ccc(Br)cc2)c2ccccc21)N1CCCCC1,/,0%,2%,-18%
O=C(Nc1nc2ccccc2n1CCN1CCOCC1)c1ccc(COc2ccccc2Br)o1,13%,/,3.5µM*,?
CSc1ccc(/C=N/N2CCN(Cc3ccc(C)cc3C)CC2)cc1,18%,-1%,-1%,-18%
Cc1ccc(NC(=O)/C(C#N)=C/c2ccc(Sc3nc(C)cc(C)n3)o2)cc1,-8%,1%,-16%,16%
FC(F)Oc1ccc(NC(=S)NC2CCCCCCC2)cc1,1%,/,-16%,4.5µM*
O=C(Nc1cccc(-c2csc(Nc3ccccc3)n2)c1)c1ccccc1,-5%,-1%,-27%,8.9µM*
Cc1cc(C)nc(N/N=C/c2ccccc2OCc2cccc(Br)c2)n1,7%,?,4µM*,3.5µM*
Cc1c(C)n(Cc2ccccc2)c2ccc(C(=O)NCCc3ccccc3Cl)cc12,/,16µM*,1%,10µM*
CCOC(=O)CCNC(=O)N1CCN(S(=O)(=O)c2ccc3c(ccn3C)c2)CC1,-4%,-1%,5%,15%
CCc1ccc2occ(CC(=O)Nc3c(C(=O)Nc4ccc(OC)cc4)oc4ccccc34)c2c1,/,54%,-9%,12%
Cc1ccc(C(=O)Nc2ccc(Br)cc2)cc1S(=O)(=O)NCc1ccccc1,/,-27%,?,?
CSc1nc2ccc(Cl)cc2[nH]1,5%,0%,9%,67%
COc1ccc(CCNC(=O)C2CCN(S(=O)(=O)c3c(C)noc3/C=C/c3ccc(C)cc3)CC2)cc1OC,-2%,-8%,-8%,11%
SMILES,GLP1R ag,ClpP mod,GLP1R cytotox,GLP1R inv ag
Cc1ccc(C(=O)NCC(c2ccc(Cl)cc2)N2CCCCC2)cc1 (stereo not drawn),/,1%,2%,?
O=C(O)c1cc2c(ccc3ccccc32)o1,-1%,28µM*,4%,8%
S=C(NNc1cccc(Cl)c1)NC1CCCCC1,9%,/,?,10µM*
C=C1N[C@]2(C(=O)COC(C)=O)[C@@H](C[C@H]3[C@@H]4CCC5=CC(=O)C=C[C@]5(C)[C@H]4[C@@H](O)C[C@@]32C)O1,6%,/,/,/
Clc1ccc(SCCCCN2CCNCC2)cc1,0%,0%,-19%,1.8µM*
COc1cc(Cl)c(NC(=O)c2cc(CN3CCCC3)on2)c(OC)c1,3%,1%,1%,9%
O=C(/C=C/Nc1ccccc1Br)c1ccccn1,-22%,-1%,-3%,2µM*
CC1CCN(c2cc3c(cc2F)c(=O)c(S(=O)(=O)c2ccc(Cl)cc2)cn3C)CC1,/,-19%,23%,5%
COc1ccc(NC(=O)CSc2nnc(NC(=O)Nc3ccccc3)s2)c(OC)c1,/,1%,7%,-9%
CC(C)(c1ccccc1)c1ccc(OCC(O)CNC2CCN(Cc3ccccc3)CC2)cc1 (stereo not drawn),0%,/,?,1.8µM*
O=C(CSc1nc(Nc2ccccc2)nc(N2CCOCC2)n1)Nc1cccc([N+](=O)[O-])c1,7%,2%,2%,11µM*
Cc1ccc(C(=O)NCC(c2cccs2)S(=O)(=O)c2ccccc2)cc1C (stereo not drawn),/,-3%,13%,-21%
CCN(Cc1ccccc1)S(=O)(=O)c1cc(C(=O)NCC2CCCCC2)ccc1OC,9%,1%,-11%,?
Cc1ccc(-n2ncc3c(Nc4ccc5c(c4)OCCO5)ncnc32)cc1C,/,?,-6%,5%
O=C(C(Cc1ccccc1)N1C(=O)C2C3C=CC(C3)C2C1=O)N1CCCCC1 (stereo not drawn),1%,20µM*,10%,0%
OC1CC2CCC(C1)N2CCCN1c2ccccc2Sc2ccc(Cl)cc21 (stereo not drawn),9%,/,0%,2.8µM*
O=C(NCc1cccnc1)c1nn(-c2ccc(F)cc2)nc1CO,/,25µM*,0%,17%
c1ccc(CO/N=C(\c2ccc(C3CC3)nc2)C2CC2)cc1,-2%,/,2%,7.9µM*
CC(C(=O)Nc1ncc2c(n1)CC(C)(C)CC2=O)N1C(=O)c2ccccc2C1=O (stereo not drawn),-21%,28µM*,-5%,-6%
COc1ccccc1Oc1nc(-c2ccccc2)cc(C)c1S(C)(=O)=O,5%,25µM*,-6%,?
Cc1cc(C)cc(C(=O)n2nc(C)c(S(=O)(=O)N3CCCCCC3)c2C)c1,-3%,-1%,1%,10%
CCN(CC)S(=O)(=O)c1cc([N+](=O)[O-])ccc1NNC(=O)Nc1ccc(Cl)c(Cl)c1,-8%,1%,?,2.2µM*
C[C@H](c1ccccc1)N1C[C@@H](COCc2ccccc2)Oc2cc(N3CC[C@H](O)C3)ccc2S1(=O)=O,-2%,-12%,-1%,?
